In PubChem BioAssay AID1159580 (chemical genetic matrix, 2015):
The campaign covered roughly 5,500 compounds. About 2,000 (36%) were called active. Roughly 18% stayed inconclusive and do not appear here. No stated cut-off is given here; in the data, active means normalized growth mostly below about 0.91 (no sharp cut-off); inconclusive means no clear call, values can overlap the other calls; inactive means mostly above about 0.92. The list shows a part of the results.

Test: chemical genetic growth profiling, strain panel (AID 1159580);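 further: tested at 20 µM; growth read once vehicle control cultures reached saturation at 30 °C; 1 = growth at the plate median or of vehicle wells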
Details: S. cerevisiae deletion strains, growth OD

Measured: normalized growth

Cc1cc(C)c(NC(=S)NCCCN2CCOCC2)c(C)c1
inactive: locus YAL013W, strain DEP1, stronger effect = lower value 1 | locus YBR229C, strain ROT2, stronger effect = lower value 1.01 | locus YDL101C, strain DUN1, stronger effect = lower value 0.992 | locus YDR150W, strain NUM1, stronger effect = lower value 0.901 | locus YEL061C, strain CIN8, stronger effect = lower value 1.01 | locus YGR078C, strain PAC10, stronger effect = lower value 1.02 | locus YHR030C, strain SLT2, stronger effect = lower value 1.07 | locus YHR087W, strain rtc3, stronger effect = lower value 1.01 | locus YJL187C, strain SWE1, stronger effect = lower value 1.01 | locus YJR043C, strain POL32, stronger effect = lower value 0.986 | locus YJR075W, strain HOC1, stronger effect = lower value 0.999 | locus YLR039C, strain RIC1, stronger effect = lower value 1.03 | locus YLR058C, strain SHM2 (second series), stronger effect = lower value 1.01 | locus YLR085C, strain ARP6, stronger effect = lower value 1.05 | locus YLR262C, strain YPT6, stronger effect = lower value 1.02 | locus YML094W, strain GIM5, stronger effect = lower value 1 | locus YMR219W, strain ESC1, stronger effect = lower value 1 | locus YMR263W, strain SAP30, stronger effect = lower value 1.03 | locus YNL153C, strain GIM3, stronger effect = lower value 0.992 | locus YNL298W, strain CLA4 (second series), stronger effect = lower value 1.04 | locus YNL322C, strain KRE1, stronger effect = lower value 1.01 | locus YNR030W, strain Alg12, stronger effect = lower value 1.02 | locus YPL055C, strain LGE1, stronger effect = lower value 0.912 | locus YPL241C, strain CIN2, stronger effect = lower value 0.995 | locus YPR135W, strain CTF4, stronger effect = lower value 1.01
